We go through 32 compounds from PubChem BioAssay (NCATS).

Each structure is given as a SMILES string. Unmarked numbers belong to inactive results. Results filed as inconclusive are left out. Active and inactive are the calls of the source. Unless noted, calls follow the shape of the dose curve; as a rule, active = well fitted curve in either direction with a large enough effect (not every such curve was filed as active); inconclusive = small, poorly fitted or top-dose-only effect, or another doubt; inactive = flat fitted curve, though single readings scatter.

Sequence of Glucocorticoid receptor (Homo sapiens) (P04150 whole entry, looked up): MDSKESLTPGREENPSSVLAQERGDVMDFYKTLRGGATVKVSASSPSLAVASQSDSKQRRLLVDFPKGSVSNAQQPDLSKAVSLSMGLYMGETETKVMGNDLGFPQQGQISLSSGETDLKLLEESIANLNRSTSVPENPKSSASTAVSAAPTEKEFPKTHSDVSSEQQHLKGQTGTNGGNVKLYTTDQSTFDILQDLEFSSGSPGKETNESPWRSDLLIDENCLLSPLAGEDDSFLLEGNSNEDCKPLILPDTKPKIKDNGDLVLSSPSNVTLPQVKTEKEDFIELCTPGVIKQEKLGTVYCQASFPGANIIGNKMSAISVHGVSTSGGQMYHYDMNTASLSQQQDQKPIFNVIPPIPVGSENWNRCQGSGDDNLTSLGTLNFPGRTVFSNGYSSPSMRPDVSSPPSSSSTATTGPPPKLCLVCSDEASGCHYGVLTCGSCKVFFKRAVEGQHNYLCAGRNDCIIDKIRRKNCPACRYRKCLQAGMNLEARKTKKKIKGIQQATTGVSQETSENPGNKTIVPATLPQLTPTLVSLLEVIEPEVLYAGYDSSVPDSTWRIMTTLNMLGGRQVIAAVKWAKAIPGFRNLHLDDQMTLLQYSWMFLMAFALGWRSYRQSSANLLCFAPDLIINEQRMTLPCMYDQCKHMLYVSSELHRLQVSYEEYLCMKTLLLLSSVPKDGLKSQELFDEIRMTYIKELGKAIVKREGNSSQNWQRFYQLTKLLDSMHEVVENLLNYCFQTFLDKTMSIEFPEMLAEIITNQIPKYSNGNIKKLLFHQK

Tested on in one test: not listed separately
Kind of test: Stat Signaling Pathway (AID 446).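 Also: ME-180 cervical cancer cells given 40 pM IL-6 alongside compound; SIE-controlled beta-lactamase reporter measured as 460/530 nm FRET emission ratio; % is scaled to controls: 0 for no effect and ±100 for the full control effect.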 The following applies: ME-180 SIE beta-lactamase reporter, IL-6 stimulated, 5 h; series mostly up to 17.2 µM; activity, negative = inhibition: at the top concentration. The method in brief: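 ME-180 cells carrying a SIE-driven beta-lactamase reporter are stimulated with 40 pM IL-6 for 5 h at 37C in the presence of compound. The 460/530 nm FRET substrate ratio is read after 2.5 h at RT. Data are normalised to 300 pM IL-6 and to 125 nM JAK inhibitor controls.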
For the compound `Nc1ccc(S(=O)(=O)c2ccc(N)cc2)cc1`, the compound was called inactive.

Regarding `O=C(Cn1ccnc1[N+](=O)[O-])NCCO`, the “activity, negative = inhibition” value is 10.8%.

For `CC(=O)N[C@@H](CC(C)C)C(=O)O`, the “activity, negative = inhibition” value is -0.629%.

Consider `CC(C)(C)C(=O)OCOC(=O)[C@@H]1N2C(=O)[C@@H](NC(=O)[C@H](N)c3ccccc3)[C@H]2SC1(C)C`, for which the “activity, negative = inhibition” value was -28.7%.

For `CC[N+](CC)(CC(=O)Nc1c(C)cccc1C)Cc1ccccc1`, the “activity, negative = inhibition” value is -0.589%.

For the compound `Cn1c(=O)c2c(ncn2CCO)n(C)c1=O`, the compound was called inactive.

Turning to `CCCCC1(COC(=O)CCC(=O)O)C(=O)N(c2ccccc2)N(c2ccccc2)C1=O`, the “activity, negative = inhibition” value was 4.02%.

On to `O=S1(=O)OC(c2ccc(O)cc2)(c2ccc(O)cc2)c2ccccc21`, for which the “activity, negative = inhibition” value was 4.66% [at 7.69 µM].

In the case of `NCc1ccc(S(N)(=O)=O)cc1`, the result was inactive.

Turning to `Cc1ncc(CO)c(CN)c1O`, the “activity, negative = inhibition” value is 8.49% [at 7.69 µM].

`O=C(O)COC(=O)Cc1ccccc1Nc1c(Cl)cccc1Cl`: the “activity, negative = inhibition” value is 0.757%.

As to `CCS(=O)(=O)CCn1c([N+](=O)[O-])cnc1C`, the outcome was inactive.

The next test addresses Glucocorticoid receptor (Homo sapiens) (UniProt P04150). Nature of the test: GR-GFP Redistribution (AID 450;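 active = compounds whose dose series gives a full or clear partial fitted curve of increased nuclear translocation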; also: potency is read from the fitted curve at half-maximal effect). The following applies: U2OS GR-GFP nuclear translocation, laser cytometry, 2 h.
On to `CN(C(=O)c1c(O)c2ccccc2n(C)c1=O)c1ccccc1`, for which the Potency was more than 46 µM.

Regarding `C[C@@H](N)C(=O)O`, the Potency is more than 46 µM.

`C[N+](C)(C)CC[N+]1(C)Cc2c(Cl)c(Cl)c(Cl)c(Cl)c2C1`: the Potency was more than 46 µM.

Regarding `O=C1c2ccccc2S(=O)(=O)N1CCCCN1CCN(c2ncccn2)CC1`, the Potency was more than 46 µM.

On to `CC(C)=CCC/C(C)=C/CO`, for which the Potency is more than 46 µM.

The next test has the same target. Kind of test: GR-EFC Redistribution (AID 451; calls by dose curve; also: potency is read from the fitted curve at half-maximal effect). The following applies: CHO-K1 GR-EFC translocation, beta-gal luminescence, 2 h. The method in brief:
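Translocation of GR-ED fusion to nuclear EA restores b-gal, read by luminescence after 1 h room-temperature detection. Engineered CHO-K1 biosensor cells, 1,000/well, exposed 2 h at 37 C to titrations up to 46 uM final.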
Turning to `CN(C(=O)c1c(O)c2ccccc2n(C)c1=O)c1ccccc1`, the Potency is more than 46 µM.

Regarding `C[C@@H](N)C(=O)O`, the Potency was more than 46 µM.

With `C[N+](C)(C)CC[N+]1(C)Cc2c(Cl)c(Cl)c(Cl)c(Cl)c2C1`, the Potency was more than 46 µM.

Take `O=C1c2ccccc2S(=O)(=O)N1CCCCN1CCN(c2ncccn2)CC1`: the Potency is more than 46 µM.

On to `CC(C)=CCC/C(C)=C/CO`, for which the Potency was more than 9.22 µM.

The target of the next test is Mitogen-activated protein kinase 10 (Mus musculus) (UniProt Q61831). Kind of test: JNK3 AlphaScreen Assay (AID 530).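 Also: kinase came from lysate of stimulated human HepG2 cells; signal reports phosphorylation of biotinylated GST-cJun 1-79 at Ser73 with 10 µM ATP; % is scaled to controls: 0 for no effect and ±100 for the full control effect.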 The following applies: JNK3 lysate, c-Jun phosphorylation; series mostly up to 25.6 µM; activity change, negative = inhibition: at the top concentration. The method in brief:
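Compound titrations were preincubated 15 minutes at room temperature with substrate, antibody and pre-activated JNK3-containing HepG2 lysate. Reactions were started with 10 uM ATP and stopped with EDTA-containing bead buffer for AlphaScreen detection.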
In general terms: In Alpha technology, singlet oxygen from a donor bead excites a nearby acceptor bead.
Turning to `Nc1ccc(S(=O)(=O)c2ccc(N)cc2)cc1`, the compound was classed as inactive.

Take `CC1CC(OC(=O)c2ccccc2O)CC(C)(C)C1` (centres undefined): the “activity change, negative = inhibition” value was 11.4% [at 57.1 µM].

With `COc1ccc(O)cc1`, the “activity change, negative = inhibition” value was 6.91% [at 57.1 µM].

Consider `O=C(Cn1ccnc1[N+](=O)[O-])NCCO`, for which the “activity change, negative = inhibition” value is 3.98%.

In the case of `CC(=O)N[C@@H](CC(C)C)C(=O)O`, the “activity change, negative = inhibition” value is -1.94%.

As to `Cc1cc(=O)[nH]c(=S)[nH]1`, the “activity change, negative = inhibition” value is 18.2% [at 57.1 µM].

In the case of `CC(=O)Nc1ccc(C(=O)O)cc1`, the “activity change, negative = inhibition” value was 12% [at 57.1 µM].

Take `CC(C)(C)C(=O)OCOC(=O)[C@@H]1N2C(=O)[C@@H](NC(=O)[C@H](N)c3ccccc3)[C@H]2SC1(C)C`: the “activity change, negative = inhibition” value is -3.07%.

In the case of `CCN(CC)C(=O)c1cccc(C)c1`, the “activity change, negative = inhibition” value was 23.2% [at 57.1 µM].

With `CCCCCC(N)=O`, the “activity change, negative = inhibition” value was 4.38% [at 57.1 µM].

As to `CC(=O)Nc1cccc(O)c1`, the “activity change, negative = inhibition” value is 16.9% [at 57.1 µM].

Consider `CN(C(=O)c1c(O)c2ccccc2n(C)c1=O)c1ccccc1`, for which the “activity change, negative = inhibition” value was 16.5% [at 57.1 µM].

As to `CC[N+](CC)(CC(=O)Nc1c(C)cccc1C)Cc1ccccc1`, the “activity change, negative = inhibition” value is -3.87%.

`CCCC(O)C(CC)CO` (centres undefined): the “activity change, negative = inhibition” value is 2.01% [at 57.1 µM].

Regarding `C[C@@H](N)C(=O)O`, the “activity change, negative = inhibition” value is 5.71% [at 57.1 µM].

For the compound `O=C(O)CCCCC1CCSS1` (centres undefined), the “activity change, negative = inhibition” value was 28.8% [at 57.1 µM].

Consider `C=CCNC(N)=S`, for which the “activity change, negative = inhibition” value is -15.6% [at 57.1 µM].

Regarding `CC(=O)Nc1ccccc1`, the “activity change, negative = inhibition” value was 5.34% [at 57.1 µM].

Regarding `Cn1c(=O)c2c(ncn2CCO)n(C)c1=O`, the “activity change, negative = inhibition” value was -3.62%.

In the case of `CCCCC1(COC(=O)CCC(=O)O)C(=O)N(c2ccccc2)N(c2ccccc2)C1=O`, the “activity change, negative = inhibition” value was -2.67%.

As for `CC(=O)OCC(COC(C)=O)OC(C)=O`, the “activity change, negative = inhibition” value is 9.69% [at 57.1 µM].

As to `O=S1(=O)OC(c2ccc(O)cc2)(c2ccc(O)cc2)c2ccccc21`, the “activity change, negative = inhibition” value was 2.82% [at 11.4 µM].

For the compound `C[N+](C)(C)CC[N+]1(C)Cc2c(Cl)c(Cl)c(Cl)c(Cl)c2C1`, the “activity change, negative = inhibition” value was -5.57% [at 57.1 µM].

Consider `O=C1c2ccccc2S(=O)(=O)N1CCCCN1CCN(c2ncccn2)CC1`, for which the “activity change, negative = inhibition” value was 3.63% [at 57.1 µM].

With `NCc1ccc(S(N)(=O)=O)cc1`, the “activity change, negative = inhibition” value was 2.9%.

Take `Cc1ncc(CO)c(CN)c1O`: the “activity change, negative = inhibition” value is -1.72% [at 11.4 µM].

For `CCCCCCCC(=O)OCC(COC(=O)CCCCCCC)OC(=O)CCCCCCC`, the “activity change, negative = inhibition” value is 19.7% [at 57.1 µM].

For `O=C(O)COC(=O)Cc1ccccc1Nc1c(Cl)cccc1Cl`, the “activity change, negative = inhibition” value was -1.57%.

On to `CCS(=O)(=O)CCn1c([N+](=O)[O-])cnc1C`, for which the “activity change, negative = inhibition” value was 1.71%.

For `CC(C)=CCC/C(C)=C/CO`, the “activity change, negative = inhibition” value was 4.25% [at 11.4 µM].

As for `O=C(c1ccccc1)C(O)c1ccccc1` (centres undefined), the “activity change, negative = inhibition” value was 16.4% [at 57.1 µM].

With `FC(F)(F)C(Cl)Br` (centres undefined), the “activity change, negative = inhibition” value was 9.59% [at 57.1 µM].
